Compound activity as filed in PubChem.
Shiga inhibitor: A qHTS for Small Molecule Inhibitors of Shiga Toxin; inhibition, % at 38.7 µM; AID 2315, 2010; 290,000 tested, 9.2% active; Vero cells, Shiga toxin protein synthesis inhibition reporter; in the data active means inhibition mostly above about 28%, no sharp cut-off; inactive means mostly below about 43%; further: 0% is about no effect
Sm TGR inh: qHTS Assay for the Inhibitors of Schistosoma Mansoni Peroxiredoxins; Schistosoma mansoni thioredoxin glutathione reductase (TGR), Q962Y6; purified TGR, DTNB reduction, TNB absorbance 405 nm; Potency, µM (titrated, usually from 114 µM), for inactives: at the top dose activity change, negative = inhibition, most hits filed as inhibitors; 360,000 tested, 3% active; further: potency means the concentration at half of the fitted maximal effect; on the % scale 0 is the no-effect control and ±100 the full control effect; nearly all actives have a fitted effect of over 60% in size
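TGR 20 nM + NADPH 100 uM (dispensed conc.), cpd preinc 15 min RT; start with NADPH (500 uM addition) then DTNB (15 mM addition). Kinetic TNB absorbance, 405 nm filter. Four-parameter Hill fit across titration.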
CHX counter: Cycloheximide Counterscreen for Small Molecule Inhibitors of Shiga Toxin; cell reporter, cycloheximide protein synthesis inhibition counterscreen; max response, %; 300,000 tested, 12% active; in the data active means max response mostly above about 13%, no sharp cut-off; inactive means mostly below about 14%; further: read at 38.3 µM for the half of the compounds with a filed dose; 0% is about no effect
FBPA Giardia inh: qHTS Assay for Inhibitors of Fructose-1,6-bisphosphate Aldolase from Giardia Lamblia. purified Giardia FBPA. AID 2451, 2010. 290,000 tested, 0.71% active. Potency, µM (titrated, usually from 59.6 µM), for the others: at the highest dose activity, negative = inhibition, hits mostly inhibitors. A8B2U2; further: potency means the concentration at half of the fitted maximal effect; on the % scale 0 is the no-effect control and ±100 the full control effect; nearly all actives have a fitted effect of over 55% in size
Target sequence (A8B2U2 whole entry, looked up): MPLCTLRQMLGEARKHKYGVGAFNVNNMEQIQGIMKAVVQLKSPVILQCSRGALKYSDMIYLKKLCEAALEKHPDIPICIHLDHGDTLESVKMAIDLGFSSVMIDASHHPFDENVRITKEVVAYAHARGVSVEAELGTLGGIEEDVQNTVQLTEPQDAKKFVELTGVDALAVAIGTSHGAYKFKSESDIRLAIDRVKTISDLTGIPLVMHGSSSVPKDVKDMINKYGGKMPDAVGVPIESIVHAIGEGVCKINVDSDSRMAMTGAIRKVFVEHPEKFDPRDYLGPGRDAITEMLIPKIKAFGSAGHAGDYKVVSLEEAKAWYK
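Giardia FBPA (40 nM reagent) was preincubated 10 min at RT with compound (up to 57.5 uM final), then substrate plus GAPDH/TPI/NAD/arsenate coupling system with diaphorase/resazurin was added; resorufin fluorescence (525/598 nm) was read after 20 min.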
LmPK inhibitor: qHTS Assay for Inhibitors of Leishmania Mexicana Pyruvate Kinase (LmPK); 290,000 tested, 0.37% active; purified LmPK, Kinase-Glo ATP luminescence, 1 h; Potency, µM (doses to about 57.5 µM), inactives show at the top dose activity change, negative = inhibition, actives largely listed as inhibitors; further: potency means the concentration at half of the fitted maximal effect; on the % scale 0 is the no-effect control and ±100 the full control effect
Target sequence (Q27686 whole entry, looked up): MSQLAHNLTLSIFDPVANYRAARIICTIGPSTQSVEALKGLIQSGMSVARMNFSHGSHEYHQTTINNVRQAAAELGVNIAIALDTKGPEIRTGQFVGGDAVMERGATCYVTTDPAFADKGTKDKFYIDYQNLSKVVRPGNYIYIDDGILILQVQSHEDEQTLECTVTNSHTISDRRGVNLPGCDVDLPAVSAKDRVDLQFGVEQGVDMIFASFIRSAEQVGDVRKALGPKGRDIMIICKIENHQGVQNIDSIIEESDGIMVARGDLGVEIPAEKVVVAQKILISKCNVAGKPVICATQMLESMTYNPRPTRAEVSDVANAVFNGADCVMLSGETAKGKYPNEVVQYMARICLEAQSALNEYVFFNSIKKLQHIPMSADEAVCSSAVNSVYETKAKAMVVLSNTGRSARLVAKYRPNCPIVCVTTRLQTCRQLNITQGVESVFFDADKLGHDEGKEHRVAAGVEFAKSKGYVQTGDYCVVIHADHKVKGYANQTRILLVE
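Kinase-Glo luminescence read after 1 h RT reaction of 0.1 nM LmPK with 0.5 mM PEP and 0.1 mM ADP. Activity scaled between uninhibited and enzyme-free controls.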
TbPYK inhibitor: qHTS of Trypanosoma Brucei Inhibitors; AID 624173, 2012; 410,000 tested, 0.12% active; Potency, µM (doses to about 76.8 µM), without a hit: at the top dose activity, negative = inhibition, hits mostly inhibitors; pyruvate kinase (Trypanosoma brucei), Q57TT1; TbPYK enzyme, Kinase-Glo Plus ATP luminescence, 45 min; further: potency means the concentration at half of the fitted maximal effect; on the % scale 0 is the no-effect control and ±100 the full control effect; nearly all actives have a fitted effect of over 50% in size
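Assay buffer: 50 mM TEA pH 7.2, 100 mM KCl, 10 mM MgCl2, 0.05% BSA, 0.01% Tween-20. Pyruvate kinase from T. brucei plus substrate met compound, then ADP (130 uM final). Luminescence was read post 45 min RT.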
* = called active by the depositor; ? = inconclusive; · = not tested or not shown; + = active, no number; [ ] = dose if it differs, or a comment. Shown is part of a subset that was picked to be rich in hits. Unless noted, the call rests on the fitted dose curve; in most records, active means well fitted curve in the direction sought with a large enough effect; inconclusive means small, poorly fitted or top-dose-only effect, or another doubt; inactive means no such curve, though single readings can be large; an effect the other way counts as inactive or inconclusive.

SMILES | Shiga inhibitor | Sm TGR inh | CHX counter | FBPA Giardia inh | LmPK inhibitor | TbPYK inhibitor
NC(=O)c1cc(S(=O)(=O)N2CCc3ccccc3C2)cs1 | -5.3 | 12.5% | -0.8 | 2.0% | -1.5% | -9.4%
c1ccc(-c2cnnc(N3CCOCC3)n2)cc1 | 68.2* | 3.1% | 63.1* | 2.8% | -6.2% | -6.7%
O=C(Nc1ccon1)c1ccc(Br)s1 | 57.5* | 12.1% | 24.5* | -3.0% | -7.3% | 3.0%
Cc1cc2cc(CCNC(=O)c3cccs3)c(=O)[nH]c2cc1C | 54.1* | -16.0% | 31.1* | 3.7% | 1.0% | -0.8%
Cc1cc2occ(CC(=O)NNC(=O)c3ccccc3)c2cc1C | 18.5 | 3.5% | 9.9* | · | -1.9% | 9.6%
CN1C(=O)CC[C@@H]1c1cccnc1 | · | · | · | -2.1%[21.7 µM] | · | ·
COc1ccc(C(=O)NCc2ccc3c(c2)CCN3C(=O)c2ccc(C)cc2)cc1 | · | 4.5% | · | · | · | 3.5%
CCCN1C(=O)C(Cc2nc3ccccc3c(=O)n2CC)c2ccccc21 (configuration not stated) | · | -0.1% | · | · | · | -5.4%
Cc1oc(C(C)(C)C)cc1C(=O)Nc1cccc(C(=O)O)c1 | 79.6* | -1.8% | 37.1* | 11.4% | -0.4% | -11.5%
CC(=O)N1N=C(c2ccc(C)cc2)CC1c1cn(-c2ccccc2)nc1-c1cccs1 (configuration not stated) | · | -8.3% | · | · | · | -0.3%
Cc1ccccc1CN1c2ccccc2-c2nc(SCC(=O)c3ccccc3)ncc2S1(=O)=O | · | 5.4% | · | · | · | -1.3%
O=C(c1ccc(F)cc1)N1CCCC(c2nc(-c3ccncc3)no2)C1 (configuration not stated) | · | -1.7% | · | · | · | -0.4%
CCOC(=O)N/N=C/c1ccc(OC)c(O)c1 | 69.3* | -4.3% | 32.9* | 16.4% | -0.6% | 1.1%
CC(C)(C)c1ccc(/C=C/C(=O)NC2=NCCS2)cc1 | + | 2.9% | 53.9* | -3.1% | 3.6% | -12.9%
Cc1ccc(C)c(NC(=O)n2ncc3cc(Cl)ccc32)c1 | · | -1.2% | · | · | · | -10.0%
Cc1cc(C)c(C(=O)COc2cccnc2[N+](=O)[O-])cc1C | -11.1 | 15.8µM* | 5.1 | ? | 11.3% | -21.0%
CCOc1ccccc1C(=O)NN1C(=O)C2CCCCC2C1=O (configuration not stated) | -6.5 | -16.2% | -3.0 | 0.8% | -2.4% | 1.7%
O=C(NN=C1CCCCCC1)c1ccc(Br)o1 | 86.8* | 2.2% | 47.5* | -3.9% | -1.8% | -11.1%
Cc1ccnc(NC(=S)NC(=O)/C=C/c2ccccc2)c1 | 61.1* | -12.5% | 31.6* | -5.1% | -1.6% | 0.6%
Cc1ccc(/C=C/C(=O)Nc2cc(C)on2)cc1 | 62.2* | -25.0% | 58.4* | -1.0% | -4.5% | 2.3%
CN1CCN(C(=O)/C=C/c2c(F)cccc2Cl)CC1 | 11.0 | -5.9% | 19.3* | 2.9% | -9.9% | -4.2%
CCCCOc1ccc(C(=O)NNC(=O)C2C3C=CC(C3)C2C(=O)O)cc1 (configuration not stated) | 17.8 | -11.3% | 10.5* | · | 0.5% | 9.8%
CCOc1ccc2nc(NC(=O)C(CC)Sc3nc(C)cc(=O)[nH]3)sc2c1 (configuration not stated) | 89.5* | -3.5% | 29.3* | -1.8% | -11.9% | -10.5%
CC(C)OCCCNC(=O)c1ccc(Br)cc1 | 83.3 | 2.1% | 44.5* | 3.9% | -6.4% | ·
COc1ccc(OC)c(NC(=S)NCc2cccnc2)c1 | 25.6 | ? | 2.4 | -3.9% | -4.4% | -8.6%
SMILES | Shiga inhibitor | Sm TGR inh | CHX counter | FBPA Giardia inh | LmPK inhibitor | TbPYK inhibitor
N#CC(C#N)=Cc1cc2ccccc2nc1N1CCOCC1 | -7.6 | 7.08µM* | -1.6 | -0.9% | 1.5% | -8.7%
Cc1ccc(C(=O)Oc2ccc(/C=N/NC(N)=O)cc2)cc1 | 2.9 | -11.9% | 18.7 | -0.8% | 1.6% | 4.0%
O=c1c2cccc3c(N4CCOCC4)ccc(c32)c2nc3ccccc3n12 | 73.0* | 4.6% | 29.2* | 4.9% | 3.0% | ·
C=C(C)C(O)/C=C/C=C/c1ccccc1 (configuration not stated) | · | · | · | 0.2%[12.9 µM] | · | ·
Cc1cc(C)nc(NC(=O)/C=C/c2ccccc2Cl)c1 | 31.5* | -16.0% | 30.3* | -2.5% | -11.5% | -4.7%
c1ccc(OCCSc2ncnc3nc[nH]c23)cc1 | · | · | · | · | · | -4.7%
O=C(Nc1nc2c(Cl)cccc2s1)c1ccc(Br)o1 | 16.4 | 10.4% | 21.6 | 6.7% | 2.3% | 0.0%
O=c1c(C(c2c(O)nc3n(c2=O)CCS3)c2cccc3ccccc23)c(O)nc2n1CCS2 | 16.6 | ? | -2.1 | 9.5% | 4.0% | -19.9%
CCSc1nnc(NC(=O)CSc2sc3c(O)cc(=O)[nH]c3c2C#N)s1 | -5.4 | -25.8% | -4.1 | ? | 1.1% | -27.3%
O=C(O)C=C1CCN(c2ncc(C(F)(F)F)cc2Cl)CC1 | 33.9 | -4.0% | 26.2* | 11.3% | 0.6% | -1.7%
COc1ccc2c(Cl)c(-c3nnc4n3CCCCC4)sc2c1 | 33.7 | -19.9%[11.4 µM] | 24.8* | 11.2% | 10.1% | -6.5%
CN(C)c1ccc(C(CNS(=O)(=O)c2ccc(Br)cc2)N2CCCC2)cc1 (configuration not stated) | · | -1.2% | · | · | · | 0.1%
CCOC(=O)N1CCN(C(=O)c2[nH]c(C(F)(F)F)nc2-c2ccccc2)CC1 | · | · | · | · | · | -8.2%
Cc1cccc(NNC(=O)C2CCC2)c1 | -8.1 | ? | -3.6 | -4.0% | -0.7% | 2.2%
Cc1ccc2cc(CCNC(=O)c3ccco3)c(=O)[nH]c2c1 | 63.1* | -25.6% | 31.1* | 4.5% | -1.7% | 2.0%
NC(=O)c1ccc[n+]([C@H]2O[C@@H](COP(=O)([O-])OP(=O)(O)OC[C@H]3O[C@@H](n4cnc5c(N)ncnc54)[C@H](O)[C@@H]3O)[C@H](O)[C@@H]2O)c1 | · | ? | · | · | · | -9.4%
CCOc1ccc(C2c3c(oc4ccc(C)cc4c3=O)C(=O)N2CCCN(C)C)cc1 (configuration not stated) | · | 1.4% | · | · | · | -0.9%
Nc1nc(-c2ccc3c(c2)NC(=O)CO3)cs1 | 18.7 | ? | 17.2 | -14.7% | 0.1% | 0.3%
CCN1C(=S)SC(=O)C1=C1C=C(C)N(CCOC)C(C)=C1 | 106.7* | 0.0% | 44.2* | -10.4% | -1.4% | ·
O=C(NC(=S)Nc1cccc([N+](=O)[O-])c1)c1ccco1 | -9.7 | 0.7% | 6.2 | -24.1% | -0.5% | -4.6%
Cc1ccc(S(=O)(=O)N2CCC3(CC2)OCCN3S(=O)(=O)c2c(C)cc(C)cc2C)cc1 | · | 2.9% | · | · | · | 2.8%
CCOC(=O)c1ccc([N+](=O)[O-])c(CS(=O)(=O)c2ccc(Cl)cc2)c1 | -9.5 | 14.1% | -4.3 | 9.4% | -0.3% | 0.7%
